According to the supplement of paper PMC10849652:
The full data set covers some 7,900 targets. This sample favours those with a hit. About 0.6% of all pairs of compound and target were hits.

What follows are targets tested with Cc1ccc(NC(=O)c2ccc(CN3CC[C@H](N(C)C)C3)c(C(F)(F)F)c2)cc1Nc1nccc(-c2cncnc2)n1 [bafetinib] (assay: log2 fold change, soluble protein after heating vs DMSO (PISA); higher = thermal stabilisation; K562 cells, 10 uM, 30 min; active = over 0.2 and 3.5 SD of the protein, either way, in both replicates (recomputed)).
In short: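 K562 cells at 2×10^6 cells/mL were exposed to 10 μM compound for 30 min, then aliquots were heated for 3 min across 48°C-58°C, pooled, and extracted in PBS containing 0.5% NP-40 at 4°C. The supernatant after 21,000xg for 90 min was taken as soluble protein and measured by TMTpro 16plex LC-MS/MS with channel sums equalised. Thermal stability is reported relative to control samples, with values from duplicates. Fold changes are given on a log2 scale.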

UniProt O60271, sequence (O60271 whole entry, looked up): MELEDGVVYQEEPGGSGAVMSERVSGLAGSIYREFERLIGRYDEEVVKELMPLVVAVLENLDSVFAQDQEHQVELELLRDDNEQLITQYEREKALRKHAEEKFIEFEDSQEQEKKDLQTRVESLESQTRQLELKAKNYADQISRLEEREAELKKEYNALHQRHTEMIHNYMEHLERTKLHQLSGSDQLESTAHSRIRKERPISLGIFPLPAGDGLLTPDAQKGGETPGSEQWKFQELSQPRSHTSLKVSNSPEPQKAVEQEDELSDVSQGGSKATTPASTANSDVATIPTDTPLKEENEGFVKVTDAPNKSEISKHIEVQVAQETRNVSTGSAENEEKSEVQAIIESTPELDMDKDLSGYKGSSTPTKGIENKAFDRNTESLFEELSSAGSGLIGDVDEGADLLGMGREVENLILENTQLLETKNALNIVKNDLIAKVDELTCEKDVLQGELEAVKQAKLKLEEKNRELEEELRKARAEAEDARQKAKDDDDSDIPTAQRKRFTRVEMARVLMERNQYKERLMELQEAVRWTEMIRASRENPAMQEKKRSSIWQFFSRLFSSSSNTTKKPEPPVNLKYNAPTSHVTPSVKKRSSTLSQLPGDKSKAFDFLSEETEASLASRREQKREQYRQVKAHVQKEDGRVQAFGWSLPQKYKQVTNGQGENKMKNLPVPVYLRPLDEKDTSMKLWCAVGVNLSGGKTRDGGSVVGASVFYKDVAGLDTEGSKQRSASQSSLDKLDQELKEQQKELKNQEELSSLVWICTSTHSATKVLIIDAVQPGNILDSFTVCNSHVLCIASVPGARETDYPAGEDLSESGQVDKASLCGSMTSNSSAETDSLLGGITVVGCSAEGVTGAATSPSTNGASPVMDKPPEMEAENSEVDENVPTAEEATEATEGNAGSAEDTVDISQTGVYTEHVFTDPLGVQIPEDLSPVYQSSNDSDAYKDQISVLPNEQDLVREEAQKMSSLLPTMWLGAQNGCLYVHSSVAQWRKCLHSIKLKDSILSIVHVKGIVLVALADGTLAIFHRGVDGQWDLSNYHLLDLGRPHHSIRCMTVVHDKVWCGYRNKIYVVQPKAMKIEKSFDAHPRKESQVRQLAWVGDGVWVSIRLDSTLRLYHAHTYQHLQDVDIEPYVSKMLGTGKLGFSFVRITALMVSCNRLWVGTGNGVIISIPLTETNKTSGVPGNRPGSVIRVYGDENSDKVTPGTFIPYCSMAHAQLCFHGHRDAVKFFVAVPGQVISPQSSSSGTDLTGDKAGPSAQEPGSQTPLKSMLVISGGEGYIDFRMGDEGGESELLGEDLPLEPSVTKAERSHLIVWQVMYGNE
UniProt Q8IY18, sequence (Q8IY18 whole entry, looked up): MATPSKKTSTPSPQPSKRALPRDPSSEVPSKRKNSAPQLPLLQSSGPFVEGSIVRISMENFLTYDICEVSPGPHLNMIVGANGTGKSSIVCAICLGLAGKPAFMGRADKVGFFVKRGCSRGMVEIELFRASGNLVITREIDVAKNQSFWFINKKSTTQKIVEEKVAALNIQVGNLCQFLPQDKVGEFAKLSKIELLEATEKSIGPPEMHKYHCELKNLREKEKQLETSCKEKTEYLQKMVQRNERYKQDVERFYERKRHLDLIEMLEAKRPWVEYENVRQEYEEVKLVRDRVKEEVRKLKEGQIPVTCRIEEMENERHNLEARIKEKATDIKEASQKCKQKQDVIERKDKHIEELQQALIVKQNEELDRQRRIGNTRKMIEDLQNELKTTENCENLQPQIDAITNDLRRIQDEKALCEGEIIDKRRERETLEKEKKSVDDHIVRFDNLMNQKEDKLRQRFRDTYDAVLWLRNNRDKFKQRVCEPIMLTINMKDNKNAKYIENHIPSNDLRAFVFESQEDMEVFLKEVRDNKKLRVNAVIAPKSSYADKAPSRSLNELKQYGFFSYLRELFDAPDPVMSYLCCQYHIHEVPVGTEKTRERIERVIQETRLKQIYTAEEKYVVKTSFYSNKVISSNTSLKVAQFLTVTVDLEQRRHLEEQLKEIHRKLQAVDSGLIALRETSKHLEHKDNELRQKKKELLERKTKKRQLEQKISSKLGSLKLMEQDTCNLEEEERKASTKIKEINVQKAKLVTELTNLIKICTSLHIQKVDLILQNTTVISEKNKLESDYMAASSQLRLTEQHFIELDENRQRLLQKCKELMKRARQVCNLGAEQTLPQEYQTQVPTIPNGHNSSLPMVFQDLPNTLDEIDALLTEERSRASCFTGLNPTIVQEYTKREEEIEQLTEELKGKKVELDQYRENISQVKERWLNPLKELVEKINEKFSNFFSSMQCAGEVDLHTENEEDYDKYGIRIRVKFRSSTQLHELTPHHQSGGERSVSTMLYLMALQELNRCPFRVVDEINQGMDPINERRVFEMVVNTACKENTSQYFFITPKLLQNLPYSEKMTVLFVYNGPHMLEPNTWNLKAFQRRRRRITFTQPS
UniProt P08047, sequence (P08047 whole entry, looked up): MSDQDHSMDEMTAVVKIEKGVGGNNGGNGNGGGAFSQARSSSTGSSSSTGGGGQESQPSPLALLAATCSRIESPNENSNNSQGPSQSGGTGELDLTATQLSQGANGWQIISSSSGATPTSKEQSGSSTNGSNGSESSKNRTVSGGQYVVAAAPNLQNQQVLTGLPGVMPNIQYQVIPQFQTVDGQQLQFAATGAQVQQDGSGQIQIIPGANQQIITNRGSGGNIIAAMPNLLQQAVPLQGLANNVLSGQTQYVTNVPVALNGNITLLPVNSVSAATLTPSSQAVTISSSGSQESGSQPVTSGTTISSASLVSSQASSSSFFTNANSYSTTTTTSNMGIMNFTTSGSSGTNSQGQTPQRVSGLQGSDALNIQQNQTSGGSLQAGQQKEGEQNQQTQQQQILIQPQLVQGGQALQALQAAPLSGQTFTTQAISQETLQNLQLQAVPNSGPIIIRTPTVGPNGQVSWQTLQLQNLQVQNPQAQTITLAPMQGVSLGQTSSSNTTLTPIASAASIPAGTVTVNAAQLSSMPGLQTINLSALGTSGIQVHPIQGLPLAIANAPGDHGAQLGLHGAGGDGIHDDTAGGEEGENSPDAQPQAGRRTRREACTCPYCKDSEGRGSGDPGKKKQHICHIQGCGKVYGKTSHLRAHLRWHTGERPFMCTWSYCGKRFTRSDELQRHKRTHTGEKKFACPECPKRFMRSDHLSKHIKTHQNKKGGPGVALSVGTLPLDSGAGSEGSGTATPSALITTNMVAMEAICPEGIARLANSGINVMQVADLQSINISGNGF
UniProt Q8N1S5, sequence (Q8N1S5 whole entry, looked up): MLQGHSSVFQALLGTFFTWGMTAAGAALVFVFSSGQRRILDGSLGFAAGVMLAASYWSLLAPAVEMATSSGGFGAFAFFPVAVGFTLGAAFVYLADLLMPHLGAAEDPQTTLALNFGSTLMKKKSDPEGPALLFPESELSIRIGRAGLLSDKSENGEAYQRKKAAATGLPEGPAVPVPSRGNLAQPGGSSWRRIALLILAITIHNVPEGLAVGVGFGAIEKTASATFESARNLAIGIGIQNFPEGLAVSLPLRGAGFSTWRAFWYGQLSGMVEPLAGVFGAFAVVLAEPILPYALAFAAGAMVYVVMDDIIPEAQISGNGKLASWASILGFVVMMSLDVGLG
UniProt Q15796, sequence (Q15796 whole entry, looked up): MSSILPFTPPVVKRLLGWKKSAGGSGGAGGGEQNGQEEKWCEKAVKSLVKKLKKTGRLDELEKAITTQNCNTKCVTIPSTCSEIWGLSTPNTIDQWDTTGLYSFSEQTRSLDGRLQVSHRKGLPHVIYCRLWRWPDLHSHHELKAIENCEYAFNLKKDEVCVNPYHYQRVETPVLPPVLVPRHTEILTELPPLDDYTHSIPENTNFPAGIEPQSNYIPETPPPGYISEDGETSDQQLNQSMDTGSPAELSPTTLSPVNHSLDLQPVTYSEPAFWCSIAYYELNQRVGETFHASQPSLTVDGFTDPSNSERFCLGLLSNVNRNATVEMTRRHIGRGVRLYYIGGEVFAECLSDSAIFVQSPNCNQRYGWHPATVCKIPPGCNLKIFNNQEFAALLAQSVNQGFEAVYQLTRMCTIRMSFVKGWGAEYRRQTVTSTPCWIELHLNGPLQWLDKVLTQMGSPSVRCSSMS
UniProt Q96DW6, sequence (Q96DW6 whole entry, looked up): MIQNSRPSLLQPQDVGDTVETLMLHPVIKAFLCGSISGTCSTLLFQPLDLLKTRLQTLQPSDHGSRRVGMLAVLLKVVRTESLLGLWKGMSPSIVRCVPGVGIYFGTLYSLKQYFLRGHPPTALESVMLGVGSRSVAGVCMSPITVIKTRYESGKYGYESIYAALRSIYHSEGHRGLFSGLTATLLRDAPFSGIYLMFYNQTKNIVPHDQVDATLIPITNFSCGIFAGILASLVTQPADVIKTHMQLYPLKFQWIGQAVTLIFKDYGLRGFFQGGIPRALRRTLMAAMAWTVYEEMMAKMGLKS
UniProt P30626, sequence (P30626 whole entry, looked up): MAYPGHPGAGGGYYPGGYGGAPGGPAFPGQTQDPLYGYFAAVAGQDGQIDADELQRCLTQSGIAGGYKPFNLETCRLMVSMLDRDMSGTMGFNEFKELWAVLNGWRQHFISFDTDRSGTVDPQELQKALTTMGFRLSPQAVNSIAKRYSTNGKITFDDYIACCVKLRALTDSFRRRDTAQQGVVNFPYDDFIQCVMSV
UniProt O15400, sequence (O15400 whole entry, looked up): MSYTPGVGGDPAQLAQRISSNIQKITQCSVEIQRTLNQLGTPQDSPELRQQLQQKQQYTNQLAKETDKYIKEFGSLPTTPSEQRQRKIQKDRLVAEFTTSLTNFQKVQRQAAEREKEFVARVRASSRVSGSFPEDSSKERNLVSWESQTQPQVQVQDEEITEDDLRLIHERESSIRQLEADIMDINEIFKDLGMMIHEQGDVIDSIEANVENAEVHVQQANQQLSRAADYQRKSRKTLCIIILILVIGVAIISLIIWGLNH
UniProt Q00059, sequence (Q00059 whole entry, looked up): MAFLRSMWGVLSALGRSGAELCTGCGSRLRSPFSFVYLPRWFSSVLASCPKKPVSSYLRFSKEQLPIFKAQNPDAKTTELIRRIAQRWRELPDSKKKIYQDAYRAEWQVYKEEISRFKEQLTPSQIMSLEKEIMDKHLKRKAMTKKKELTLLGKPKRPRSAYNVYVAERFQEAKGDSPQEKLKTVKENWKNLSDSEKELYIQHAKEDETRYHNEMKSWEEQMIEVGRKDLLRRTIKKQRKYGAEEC

log2 fold change, inactive:
SYNE2 isoform 2 (UniProt Q8WXH0) -0.008
SPAG9 (UniProt O60271) -0.056
SRFBP1 (UniProt Q8NEF9) 0.075
SMC5 (UniProt Q8IY18) 0.02
SLC38A7 (UniProt Q9NVC3) -0.142
SLC30A10 (UniProt Q6XR72) -0.019
TK1 (UniProt K7ERV3) -0.03
SMCHD1 (UniProt A6NHR9) 0.306
SLC44A2 isoform 2 (UniProt Q8IWA5) 0.058
SYNE1 (UniProt Q8NF91) -0.051
TENT5C (UniProt Q5VWP2) -0.055
SRCAP (UniProt Q6ZRS2) -0.057
TBC1D20 isoform 3 (UniProt Q96BZ9) -0.03
STK11IP (UniProt Q8N1F8) -0.06
SMAD2 (UniProt Q15796) -0.019
STXBP2 isoform 3 (UniProt Q15833) 0.088
SPIRE1 (UniProt Q08AE8) -0.06
TGFBR1 isoform 2 (UniProt P36897) -0.009
STK38L (UniProt Q9Y2H1) -0.02
STARD3 (UniProt Q14849) -0.097
SRC isoform 2 (UniProt P12931) -0.054
SRSF6 (UniProt Q13247) 0.578
TEX30 (UniProt Q5JUR7) -0.01
TFAM (UniProt Q00059) 0.034
SLC39A11 (UniProt Q8N1S5) -0.13
TM9SF4 (UniProt Q92544) 0.034
SLC25A38 (UniProt Q96DW6) -0.08
SSBP4 (UniProt Q9BWG4) -0.045
TAOK3 (UniProt Q9H2K8) -0.066
SRI (UniProt P30626) -0.001
SNX15 (UniProt Q9NRS6) 0.036
SRXN1 (UniProt Q9BYN0) -0.011
STX7 (UniProt O15400) -0.06
SMARCA4 (UniProt P51532) 0.149
TATDN2 (UniProt Q93075) 0.088
TACC2 (UniProt O95359) -0.044
SOAT1 (UniProt P35610) 0.085
SP1 (UniProt P08047) -0.041
